Source: PubChem BioAssay AID435005 (Broad Institute, 2010)
About 2,400 (0.8%) of roughly 300,000 compounds were called active.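 How the source made its calls: active means Every replicate reaches about 75%, or at least half do and their mean reaches it too (limit read from the data); inconclusive means At least half of replicates reach the limit but their mean does not; inactive means Under half of replicates reach the limit.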 Only a selection was taken, and actives are over-represented in it overall.

Assay: inhibitors of cytokine-induced beta cell apoptosis, primary screen, luminescence (AID 435005);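 further: 0% = cytokine-treated negative control wells and 100% = positive control rescue; higher means more ATP so stronger rescue from cytokine killing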
Settings: INS-1E cytokine-induced death, ATP luminescence, 48 h; active compounds read high; concentration not given here

Compound	protection from apoptosis
CCC(=O)c1ccc(OCC(=O)N2CCN(CC(=O)Nc3ccc(C)cc3)CC2)cc1	4.28% (inactive)
C[C@]12CC[C@H](O)CC1=C([N+](=O)[O-])CC1C2CC[C@@]2(C)C1CC[C@@H]2O (stereo not given in full)	-1.49% (inactive)
O=C1C2(Cl)C3(Cl)C4(Cl)C(Cl)(Cl)C5(Cl)C3(Cl)C1(Cl)C5(Cl)C24Cl (stereo not given)	-14.2% (inactive)
COC(=O)C1=C(c2ccccc2OCc2ccccc2)C[C@@H]2CC[C@H]1N2C(=O)NCc1ccc(OC)cc1	-9.52% (inactive)
CCOc1cccc(=NC2CCCCC2)c2c(C)[nH]c(C)c12	115% (active)
CCCCCCCCCCCCn1ccc(=N)cc1	117% (active)
Clc1cccc(Cl)c1Cl	5.51% (inactive)
COC(=O)C1=C(c2ccc(F)cc2OCc2ccccc2)C[C@@H]2CC[C@H]1N2C(=O)NCc1ccc(OC)c(OC)c1	-1.83% (inactive)
C[C@]12CCC3C(CC[C@H]4C[C@@H](O)CC[C@]34C)C1CC[C@@H]2O (stereo not given in full)	1.25% (inactive)
C[C@]12CCC3C(CC[C@H]4C[C@@H](O)CC[C@]34C)C1C[C@@H](O)[C@H]2O (stereo not given in full)	0.154% (inactive)
